Screening results from PubChem BioAssay.
Only some compounds are listed: those with a hit (about 1.5% of all), similar ones and a draw of the others.
JMJD2C inh = blocks human GASC-1 demethylase activity | Q9H3R0 | GST-JMJD2C(1-420) H3K9me3 demethylation, DELFIA europium | inhibition, % at 2.35 µM | 330,000 tested, 0.069% active | AID 2099;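 active means more than half of a compound's replicate wells show inhibition beyond 50%, single wells judged on their own value; inconclusive means some, but no more than half, of replicates pass 50% inhibition; inactive means no replicate passes 50% inhibition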;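 further: signal counts dimethyl H3K9 product captured on neutravidin plate; 0% = median of DMSO wells and 100% = 0.3 times that DMSO median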
Target sequence (Q9H3R0 1-420 limits assumed): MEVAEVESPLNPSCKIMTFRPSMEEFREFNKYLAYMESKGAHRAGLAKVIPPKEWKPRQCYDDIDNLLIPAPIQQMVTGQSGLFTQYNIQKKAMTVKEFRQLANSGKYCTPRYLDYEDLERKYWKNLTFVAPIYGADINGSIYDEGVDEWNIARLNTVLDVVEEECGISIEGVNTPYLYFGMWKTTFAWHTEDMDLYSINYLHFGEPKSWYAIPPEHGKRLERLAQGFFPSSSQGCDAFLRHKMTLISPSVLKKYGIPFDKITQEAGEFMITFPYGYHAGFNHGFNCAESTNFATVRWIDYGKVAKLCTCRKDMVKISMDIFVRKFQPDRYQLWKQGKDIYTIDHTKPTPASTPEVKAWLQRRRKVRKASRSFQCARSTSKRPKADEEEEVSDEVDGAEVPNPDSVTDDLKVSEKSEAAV
HDAC3 inhib = blocks human histone deacetylase 3; O15379; recombinant HDAC3, fluorogenic peptide/trypsin coupled, fluorescence; inhibition, % at 8.3 µM; 320,000 tested, 0.15% active; AID 2718; in the data active means inhibition above about 26%, passing the limit was not always enough; inconclusive means no clear call, values can overlap the other calls
NALP3 yeast inh = inhibitors of NALP3 inflammasome in yeast. 330,000 tested, 0.39% active. Yeast reconstituted NLRP3/ASC/caspase-1, beta-gal luminescence, 24 h. inhibition, % at 10 µM;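 active means inhibition of 50% or more; inactive means inhibition below 50%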;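 further: plate controls were induced DMSO wells for no effect and uninduced yeast grown without galactose for full effect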
Efflux pump inh = blocks antifungal efflux pumps in multiplex yeast assay; S. cerevisiae Candida pump triplex, Nile Red efflux; inhibition, % at 10 µM; 330,000 tested, 0.44% active;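 active means plate passing quality check with inhibition over a set limit, or well fluorescence over plate mean plus 4 SD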;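 further: Nile Red retained in pooled yeast measured as flow cytometry median fluorescence; 0% = buffer negative control and 100% = Enniatin B positive control; higher means more Nile Red kept so more efflux inhibition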
NALP1 inh = blocks the NALP1 inflammasome reconstituted in yeast; S. cerevisiae NALP1/ASC/caspase-1 growth, X-gal OD620, 72 h; inhibition, % at 10 µM; 280,000 tested, 0.61% active; AID 2071; in the data active means inhibition mostly above about 24%, no sharp cut-off; inactive means mostly below about 32%
PolyA inhibitor = inhibitors of polyadenylation in S. cerevisiae; activity score, % at 12 µM; 300,000 tested, 0.02% active; AID 1875; S. cerevisiae SKY197-pL101 polyadenylation reporter, beta-gal luminescence; efflux-impaired pdr1/pdr3 knockout yeast; score 100 = 6 SD above DMSO;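 active means lowest replicate activity score at least 50, where 100 means six control SD above control mean; inconclusive means lowest score under 50 but half or more replicates reach 50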;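 further: yeast exposed to compound for 9 h at 30 °C; higher score means more reporter readthrough which indicates perturbed polyadenylation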
NALP3 confirm = NALP3 inhibition confirmation in yeast; 1,300 tested, 81% active; AID 435006; yeast expressing human NALP3, luminescence; inhibition, % at 10 µM; shares compounds with NALP3 yeast inh; in the data active means inhibition above about 48%
Casp1 ASC ctr = counter-screen for NALP3 inhibitors: yeast caspase-1-ASC. 1,000 tested, 66% active. yeast expressing Caspase-1-ASC, luminescence counter screen. inhibition, % at 10 µM. shares compounds with NALP3 yeast inh
NALP3 yeast rt = retest-confirmed inhibitor of NALP3 in yeast | 1,000 tested, 53% active | shares compounds with NALP3 yeast inh | inhibition, % at 10 µM | yeast expressing human NALP3, luminescence read-out | AID 488794
The depositor's hits bear a star; ? = inconclusive; . = not tested or not shown. Unless noted, no stated cut-off is given here; in the data, active means inhibition above about 50%; inactive means the rest.

SMILES | JMJD2C inh | HDAC3 inhib | NALP3 yeast inh | Efflux pump inh | NALP1 inh | PolyA inhibitor | NALP3 confirm | Casp1 ASC ctr | NALP3 yeast rt
C=CCNC(=S)N1CCC(C(=O)c2ccc(Cl)cc2)CC1 | -4.8 | 0.8 | -2.9 | -0.1 | -1.5 | 0.9 | . | . | .
CC1(C)CC(=O)C=C(c2cccc(Cl)c2O)C1 | 1.4 | -2.0 | 71.0* | 0.1 | . | . | 64.7* | 75.3* | 61.6*
NC1=NC[C@@H](CC2CCCCC2)N1CCc1cc(C(F)(F)F)cc(C(F)(F)F)c1 | -1.9 | 16.5 | 1.9 | 0.1 | . | . | . | . | .
Cc1cc(N2CCCC2)ccc1/C=C1\NC(=S)N(C)C1=O | 0.7 | 0.5 | 50.9* | -0.1 | 2.8 | -51.3 | 50.0* | 50.5* | 46.8
O=C(Nc1cc(Cl)cc(Cl)c1)c1cnn2cccnc12 | 2.8 | -2.8 | 19.9 | -0.3 | 15.3 | 3.9 | . | . | .
CCOC(=O)Cc1cc(=O)n2[nH]cc(-c3ccc(Cl)cc3)c2n1 | -18.7 | -51.5 | -1.4 | 0.2 | -8.3 | -1.9 | . | . | .
COc1ccc(C)cc1NC(=O)C1CCN(S(=O)(=O)c2ccc3c(c2)C(C)(C)C(=O)N3C)CC1 | -12.6 | -0.9 | 79.5* | 0.6 | -2.7 | 9.0 | 47.4 | 15.3 | 16.6
O=C(NCCNCCO)c1c(O)c2cccc3c2n(c1=O)CCC3 | 5.9 | -6.2 | 53.2* | 0.1 | 14.5 | 12.9 | 62.8* | 35.9 | 33.6
Cc1occc1C(=O)Nc1nnc(-c2cccs2)s1 | -9.2 | 7.0 | 7.1 | 0.1 | -10.9 | 0.2 | . | . | .
CC(CCC(=O)O)C1CCC2C3C(O)CC4CC(O)CCC4(C)C3CC(O)C12C (centres undefined) | 29.4 | 3.9 | 2.8 | -0.1 | -2.0 | -5.4 | . | . | .
Cc1nc2ccc(Nc3nc4cc(S(=O)(=O)N5CCOCC5)ccc4o3)cc2s1 | -12.3 | 4.9 | -101.4 | -0.2 | 0.2 | -18.3 | -50.0 | -33.6 | -0.6
CCCCCCC(=O)N(O)C1CC(=O)N(c2ccc(C)cc2)C1=O (centres undefined) | -19.8 | ? | -1.3 | -0.3 | 2.5 | -82.9 | . | . | .
COc1cccc(-n2nnnc2SCC(=O)Nc2nc3c(s2)CCCC3)c1 | 2.9 | -1.0 | 11.5 | -0.1 | -5.1 | 0.0 | . | . | .
CN(CCOc1ccccc1)c1ccc(S(=O)(=O)N2CCCCC2)cn1 | -17.2 | 0.7 | 55.5* | 0.5 | -9.1 | -5.9 | 59.6* | 47.5 | 51.8*
Cc1[nH]c2ccccc2c1C(=O)/C=C/c1ccccc1Cl | -0.3 | -3.6 | 60.8* | -0.1 | 7.2 | -11.6 | 21.6 | . | .
O=S(=O)(c1ccc(NC(=S)Nc2ccccc2)cc1)N1CCOCC1 | 10.3 | -1.2 | 18.2 | 0.0 | 22.7 | -3.5 | . | . | .
CCCSc1nsc(NC(=O)Nc2ccc(F)cc2F)n1 | -1.0 | 0.8 | 50.7* | 0.3 | 18.9 | 0.6 | 50.9* | 23.4 | 35.5
CCOc1ncccc1C(=O)NCC(c1ccco1)N1CCCCC1 (centres undefined) | -2.5 | 3.5 | 20.3 | 0.4 | . | . | . | . | .
Nc1c(-c2ccc(Cl)cc2)cnn1-c1cccc(C(F)(F)F)c1 | -1.4 | 4.4 | 35.0 | 0.0 | 11.1 | 10.3 | . | . | .
O=C(NCC1CCCO1)c1cccc(S(=O)(=O)Nc2ccc(F)cc2)c1 (centres undefined) | . | 4.1 | 18.4 | -0.2 | . | . | . | . | .
O=C1c2cccc3c(Nc4ccccc4Cl)c([N+](=O)[O-])cc(c23)C(=O)N1CCO | 5.9 | 10.7 | 54.1* | 0.1 | 15.9 | -9.6 | 70.6* | 56.1* | 55.5*
CC(=O)c1ccc(NC(=O)Oc2ccccc2)cc1 | 8.5 | -1.9 | 11.8 | -0.1 | 16.6 | -0.3 | . | . | .
C=C(CC[C@@H](O)C(C)(C)O)[C@H]1CC[C@]2(C)[C@@H]1CCC1[C@@]3(C)CC[C@H](O)C(C)(C)C3CC[C@]12C (some centres undefined) | -4.5 | 2.4 | 58.2* | 0.6 | . | . | 49.7 | 46.1 | 33.2
Cc1[nH]c2ccccc2c1C(=O)/C=C\c1ccccc1Cl | -10.3 | 7.2 | 53.0* | -0.1 | . | -18.9 | -20.0 | . | .
CCNc1nc(SC(C)C(=O)Nc2ccccc2)nc(N2CCOCC2)n1 (centres undefined) | -75.8 | -7.4 | 8.5 | -0.1 | 10.4 | 13.2 | . | . | .
SMILES | JMJD2C inh | HDAC3 inhib | NALP3 yeast inh | Efflux pump inh | NALP1 inh | PolyA inhibitor | NALP3 confirm | Casp1 ASC ctr | NALP3 yeast rt
S=C(NCCSCc1ccc(Cl)c(Cl)c1)Nc1ccccc1 | 0.1 | 3.8 | 61.5* | 0.0 | . | -14.8 | 71.1* | 58.2* | 38.6
O=C(NCc1cccnc1)Nc1ccccc1C(F)(F)F | -25.7 | 5.6 | 16.8 | 0.0 | 11.7 | -6.0 | . | . | .
CC(C)CC1Nc2ncnc(N3CCN(c4ccccc4)CC3)c2N(Cc2ccc(Br)cc2)C1=O (centres undefined) | -7.7 | ? | 19.4 | 0.1 | . | 0.6 | . | . | .
CCOc1c2ccoc2nc2c(OC)c(OC)ccc12 | 7.3 | -39.3 | 50.1* | 0.1 | -10.8 | -2.6 | 68.5* | 47.6 | 43.8
CCCCCCCCCCCCCCCC(=O)OC(CC(=O)O)C[N+](C)(C)C (centres undefined) | . | . | 57.0* | 0.3 | . | . | 45.2 | 67.0* | 44.6
Cc1cc(/C([O-])=C(/C(=S)Nc2ccc(F)cc2)[n+]2ccccc2)c(C)n1-c1ccc(F)cc1 | 5.5 | 5.0 | 22.1 | -0.3 | -8.6 | -19.7 | . | . | .
O=C(Nc1cccc(Cl)c1)c1cnn2cccnc12 | 1.7 | -1.7 | 53.5* | 0.0 | 3.0 | 12.6 | 78.8* | 43.4 | 56.0*
Cc1[nH]c2ccccc2c1C(=O)/C=C/c1ccccc1 | -4.5 | -4.3 | 63.3* | 0.5 | -2.8 | -7.2 | 52.4* | 79.8* | 75.0*
N#C/C(=N\Nc1ccc(Cl)c(Cl)c1)C(=O)C1CC1 | 0.8 | -4.1 | 62.1* | 0.3 | . | -12.5 | 87.1* | . | .
COC(=O)CCCC1=CC2=CC(=O)C(C)(OC(=O)c3cccs3)C(=O)C2=CN1Cc1ccccc1 (centres undefined) | -0.7 | 7.2 | 10.0 | 0.4 | . | 7.4 | . | . | .
COc1ccc(CC(=O)NCC(=O)N/N=C(/C)c2ccco2)cc1 | 8.6 | 11.7 | -7.1 | -0.1 | -19.5 | -5.6 | . | . | .
O=C(Nc1ccc(Oc2ccccc2)nc1)C1CCN(Cc2ccccc2)CC1 | -0.4 | -13.4 | 19.3 | -0.2 | 15.8 | 4.0 | . | . | .
Clc1ccc(OCCn2cnc3ccccc32)c(Cl)c1 | 1.6 | -1.9 | 71.0* | 0.0 | 14.3 | -44.6 | 62.0* | 77.3* | 63.2*
O=c1ccc(-c2ccc(S(=O)(=O)Nc3ccc(F)cc3)s2)n[nH]1 | -8.2 | 3.3 | 12.9 | 0.2 | 10.5 | 16.7 | . | . | .
Cc1ccccc1C(=O)Nc1nnc(-c2ccco2)s1 | -26.0 | -0.5 | 62.1* | 0.3 | 21.9 | 16.0 | 48.9* | 47.9 | 38.3
CCn1c(-c2cc(-c3ccc(OC(C)C)cc3)nc3ccccc23)n[nH]c1=S | -2.7 | -3.8 | 54.3* | 0.0 | -17.0 | 5.0 | 37.1 | . | .
CCOc1ccc(NC(=O)CN(C)C(=O)c2cc(C3CC3)nn2-c2ccccc2)cc1OCC | . | . | 10.6 | . | . | . | . | . | .
CC(C)(C)[C@H]1C=C(C(=O)Nc2ccccc2)O[C@@H](OCc2ccc(CO)cc2)C1 | 3.7 | 7.8 | 53.2* | 0.0 | 12.4 | -19.1 | 58.7* | 61.4* | 52.9*
